# Experimental data from PMC7862700, “An all-to-all approach to the identification of sequence-specific readers for epigenetic DNA modifications on cytosine”.
# How the values were obtained:
# Experiment in all cases: DAPPL (digital affinity profiling via proximity ligation, sequencing); 10 mM Tris-HCl pH 7.5, 50 mM NaCl, 1 mM DTT, 4% glycerol, room temperature, 30 min; GST-TFs on glutathione beads, 16-mer random dsDNA library, 0.1% formaldehyde crosslink after washing; high values mean tight binding
# FLI1 = target: T1, FLI1 (Homo sapiens, UniProt Q01543 1-452); settings: protein: recombinant; tags: N-terminal GST; dsDNA, one strand shown
# T1 sequence: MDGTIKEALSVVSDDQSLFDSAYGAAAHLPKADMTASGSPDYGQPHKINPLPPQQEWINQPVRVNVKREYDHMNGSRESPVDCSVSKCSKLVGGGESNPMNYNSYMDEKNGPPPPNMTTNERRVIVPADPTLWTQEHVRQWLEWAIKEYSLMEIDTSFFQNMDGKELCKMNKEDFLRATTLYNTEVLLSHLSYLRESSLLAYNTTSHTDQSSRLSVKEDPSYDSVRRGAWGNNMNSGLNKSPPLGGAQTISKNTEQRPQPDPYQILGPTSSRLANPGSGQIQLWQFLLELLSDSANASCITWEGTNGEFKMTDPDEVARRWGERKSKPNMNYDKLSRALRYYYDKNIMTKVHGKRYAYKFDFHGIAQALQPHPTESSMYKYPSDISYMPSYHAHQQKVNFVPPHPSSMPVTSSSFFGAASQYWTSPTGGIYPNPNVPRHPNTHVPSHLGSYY
# In short: (§1)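 Pools of DNA-barcoded human transcription factors, expressed in yeast as GST fusions on glutathione beads and combined with a tag-only sample, were incubated with 200 nmole of a 16-mer random double-stranded DNA library. Incubation took 30 min at room temperature in Tris/NaCl/DTT/glycerol buffer and was followed by washing, 0.1% formaldehyde crosslinking, proximity ligation (BsaI/T4 ligase, 1 h, 37 °C), PCR amplification and sequencing on an Illumina NextSeq500. Binding signal is the ratio of a hexamer's read frequency for a factor to its frequency for the tag-only sample.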
# ELK1 = target: T2, ELK1 (Homo sapiens, UniProt P19419 1-428); settings: protein: recombinant; tags: N-terminal GST; dsDNA, one strand shown
# T2 sequence: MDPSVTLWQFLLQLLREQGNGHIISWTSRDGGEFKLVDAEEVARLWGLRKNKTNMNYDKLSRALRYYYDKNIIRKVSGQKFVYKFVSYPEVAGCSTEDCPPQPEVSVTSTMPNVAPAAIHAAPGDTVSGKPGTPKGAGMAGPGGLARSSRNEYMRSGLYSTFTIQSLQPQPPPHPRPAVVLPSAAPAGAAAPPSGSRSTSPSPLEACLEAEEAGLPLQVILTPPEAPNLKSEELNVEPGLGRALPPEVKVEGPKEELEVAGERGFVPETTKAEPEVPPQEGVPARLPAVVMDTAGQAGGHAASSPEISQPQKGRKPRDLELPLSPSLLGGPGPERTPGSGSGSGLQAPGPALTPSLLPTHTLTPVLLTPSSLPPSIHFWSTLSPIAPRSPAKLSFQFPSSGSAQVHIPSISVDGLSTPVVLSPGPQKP
# In short: as §1
# GABPA = target: T3, GABPA (Homo sapiens, UniProt Q06546 1-454); settings: protein: recombinant; tags: N-terminal GST; dsDNA, one strand shown
# T3 sequence: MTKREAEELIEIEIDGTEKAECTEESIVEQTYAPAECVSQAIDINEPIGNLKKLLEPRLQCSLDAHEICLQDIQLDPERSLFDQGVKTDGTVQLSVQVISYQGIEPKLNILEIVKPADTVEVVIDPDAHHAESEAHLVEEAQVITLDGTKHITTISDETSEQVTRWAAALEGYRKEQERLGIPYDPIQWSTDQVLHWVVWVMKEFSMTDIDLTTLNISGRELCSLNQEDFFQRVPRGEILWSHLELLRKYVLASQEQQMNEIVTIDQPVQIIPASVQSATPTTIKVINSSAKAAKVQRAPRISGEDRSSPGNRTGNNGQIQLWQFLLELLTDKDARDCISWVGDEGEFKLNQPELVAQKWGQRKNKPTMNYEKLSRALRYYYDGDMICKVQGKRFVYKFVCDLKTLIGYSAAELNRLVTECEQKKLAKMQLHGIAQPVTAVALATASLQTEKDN
# In short: as §1
# ERG = target: T4, ERG (Homo sapiens, UniProt P11308 1-479); settings: protein: recombinant; tags: N-terminal GST; dsDNA, one strand shown
# T4 sequence: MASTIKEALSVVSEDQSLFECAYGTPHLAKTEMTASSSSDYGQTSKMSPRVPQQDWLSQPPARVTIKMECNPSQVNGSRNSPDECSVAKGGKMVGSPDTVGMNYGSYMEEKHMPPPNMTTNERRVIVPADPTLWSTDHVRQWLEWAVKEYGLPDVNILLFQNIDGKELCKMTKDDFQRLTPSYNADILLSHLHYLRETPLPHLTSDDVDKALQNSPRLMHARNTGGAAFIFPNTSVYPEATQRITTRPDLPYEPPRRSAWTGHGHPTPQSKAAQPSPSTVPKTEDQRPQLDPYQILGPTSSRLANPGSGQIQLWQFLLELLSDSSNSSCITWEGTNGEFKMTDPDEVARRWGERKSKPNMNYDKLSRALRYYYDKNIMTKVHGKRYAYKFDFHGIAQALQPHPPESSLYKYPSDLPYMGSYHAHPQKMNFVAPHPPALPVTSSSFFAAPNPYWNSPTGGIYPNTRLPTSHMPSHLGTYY
# In short: as §1
# ELF1 = ELF1 (Homo sapiens, UniProt P32519 1-619); settings: protein: recombinant; tags: N-terminal GST; dsDNA, one strand shown
# Sequence of ELF1 (P32519 whole entry): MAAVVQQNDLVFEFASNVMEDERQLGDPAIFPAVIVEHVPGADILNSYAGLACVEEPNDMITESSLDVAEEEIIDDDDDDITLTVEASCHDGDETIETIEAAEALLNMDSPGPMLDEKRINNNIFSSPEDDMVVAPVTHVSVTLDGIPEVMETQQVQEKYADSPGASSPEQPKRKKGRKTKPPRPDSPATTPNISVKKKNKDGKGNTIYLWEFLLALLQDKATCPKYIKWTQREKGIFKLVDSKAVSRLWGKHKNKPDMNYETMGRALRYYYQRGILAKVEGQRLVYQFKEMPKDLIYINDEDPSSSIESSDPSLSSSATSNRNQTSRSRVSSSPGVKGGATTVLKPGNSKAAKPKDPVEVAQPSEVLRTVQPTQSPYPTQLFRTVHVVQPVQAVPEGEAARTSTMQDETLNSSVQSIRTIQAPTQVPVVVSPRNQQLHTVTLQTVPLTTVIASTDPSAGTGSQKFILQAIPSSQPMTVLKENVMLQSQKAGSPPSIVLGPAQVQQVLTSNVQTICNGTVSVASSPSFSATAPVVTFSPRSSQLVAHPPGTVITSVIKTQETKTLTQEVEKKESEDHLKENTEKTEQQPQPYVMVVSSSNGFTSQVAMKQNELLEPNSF
# In short: as §1
# EHF = target: T5, EHF (Homo sapiens, UniProt Q9NZC4 1-300); settings: protein: recombinant; tags: N-terminal GST; dsDNA, one strand shown
# T5 sequence: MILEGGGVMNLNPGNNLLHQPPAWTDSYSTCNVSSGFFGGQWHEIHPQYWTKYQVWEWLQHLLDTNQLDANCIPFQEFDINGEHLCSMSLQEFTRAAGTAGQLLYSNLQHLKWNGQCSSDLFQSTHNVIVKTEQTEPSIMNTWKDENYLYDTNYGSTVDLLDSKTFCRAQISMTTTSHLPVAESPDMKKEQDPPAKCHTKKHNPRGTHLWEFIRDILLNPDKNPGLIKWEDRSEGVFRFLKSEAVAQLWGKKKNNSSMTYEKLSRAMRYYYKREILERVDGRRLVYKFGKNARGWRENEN
# In short: as §1
# SPI1 = SPI1 (Homo sapiens, UniProt P17947 1-270); settings: protein: recombinant; tags: N-terminal GST; dsDNA, one strand shown
# In short: as §1
# SPIB = SPIB (Homo sapiens, UniProt Q01892 1-262); settings: protein: recombinant; tags: N-terminal GST; dsDNA, one strand shown
# Sequence of SPIB (Q01892 whole entry): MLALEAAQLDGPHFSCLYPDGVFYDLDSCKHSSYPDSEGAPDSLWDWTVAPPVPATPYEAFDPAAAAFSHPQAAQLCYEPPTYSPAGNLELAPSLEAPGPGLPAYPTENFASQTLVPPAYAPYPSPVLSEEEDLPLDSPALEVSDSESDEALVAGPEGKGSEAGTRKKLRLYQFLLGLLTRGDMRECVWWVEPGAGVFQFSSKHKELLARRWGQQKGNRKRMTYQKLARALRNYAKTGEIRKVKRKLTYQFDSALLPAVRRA
# In short: as §1
# ELK3 = target: T6, ELK3 (Homo sapiens, UniProt P41970 1-407); settings: protein: recombinant; tags: N-terminal GST; dsDNA, one strand shown
# T6 sequence: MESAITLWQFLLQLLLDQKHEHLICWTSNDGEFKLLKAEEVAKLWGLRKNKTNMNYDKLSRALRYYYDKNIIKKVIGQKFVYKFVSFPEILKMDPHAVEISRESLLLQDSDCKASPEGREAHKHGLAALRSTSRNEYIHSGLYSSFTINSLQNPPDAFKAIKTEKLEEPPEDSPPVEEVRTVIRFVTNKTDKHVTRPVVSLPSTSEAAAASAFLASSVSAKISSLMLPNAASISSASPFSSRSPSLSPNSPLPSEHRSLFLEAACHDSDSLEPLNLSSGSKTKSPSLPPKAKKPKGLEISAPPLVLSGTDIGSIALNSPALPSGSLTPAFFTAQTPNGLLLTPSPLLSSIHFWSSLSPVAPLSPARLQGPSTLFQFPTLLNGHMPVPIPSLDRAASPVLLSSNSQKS
# In short: as §1
# FEV = target: T7, FEV (Homo sapiens, UniProt Q99581 1-238); settings: protein: recombinant; tags: N-terminal GST; dsDNA, one strand shown
# T7 sequence: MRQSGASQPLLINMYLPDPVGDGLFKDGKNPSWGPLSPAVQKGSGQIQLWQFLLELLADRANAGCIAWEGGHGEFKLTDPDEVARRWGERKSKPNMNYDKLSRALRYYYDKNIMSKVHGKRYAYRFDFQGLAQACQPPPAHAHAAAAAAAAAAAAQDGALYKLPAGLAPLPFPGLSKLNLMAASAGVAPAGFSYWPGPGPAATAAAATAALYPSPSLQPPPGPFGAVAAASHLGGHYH
# In short: as §1
# ETV5 = ETV5 (Homo sapiens, UniProt P41161 1-510); settings: protein: recombinant; tags: N-terminal GST; dsDNA, one strand shown
# Sequence of ETV5 (P41161 whole entry): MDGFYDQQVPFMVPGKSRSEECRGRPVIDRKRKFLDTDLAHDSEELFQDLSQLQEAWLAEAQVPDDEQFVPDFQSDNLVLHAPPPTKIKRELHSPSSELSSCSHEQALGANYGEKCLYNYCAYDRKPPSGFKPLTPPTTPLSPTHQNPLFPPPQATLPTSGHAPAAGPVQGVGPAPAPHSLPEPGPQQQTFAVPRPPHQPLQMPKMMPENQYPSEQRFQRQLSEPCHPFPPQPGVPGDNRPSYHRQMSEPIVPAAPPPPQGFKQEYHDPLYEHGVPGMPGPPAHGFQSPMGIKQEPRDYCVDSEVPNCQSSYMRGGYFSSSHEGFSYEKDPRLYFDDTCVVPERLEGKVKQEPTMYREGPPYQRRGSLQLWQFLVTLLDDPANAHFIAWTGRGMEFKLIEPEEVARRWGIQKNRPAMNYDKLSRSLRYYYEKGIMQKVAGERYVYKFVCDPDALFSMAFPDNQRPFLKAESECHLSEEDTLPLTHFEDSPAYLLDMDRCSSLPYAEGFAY
# In short: as §1
# HSF1 = HSF1 (Homo sapiens, UniProt Q00613 1-529); settings: protein: recombinant; tags: N-terminal GST; chain copies: 3; dsDNA, one strand shown
# Sequence of HSF1 (Q00613 whole entry): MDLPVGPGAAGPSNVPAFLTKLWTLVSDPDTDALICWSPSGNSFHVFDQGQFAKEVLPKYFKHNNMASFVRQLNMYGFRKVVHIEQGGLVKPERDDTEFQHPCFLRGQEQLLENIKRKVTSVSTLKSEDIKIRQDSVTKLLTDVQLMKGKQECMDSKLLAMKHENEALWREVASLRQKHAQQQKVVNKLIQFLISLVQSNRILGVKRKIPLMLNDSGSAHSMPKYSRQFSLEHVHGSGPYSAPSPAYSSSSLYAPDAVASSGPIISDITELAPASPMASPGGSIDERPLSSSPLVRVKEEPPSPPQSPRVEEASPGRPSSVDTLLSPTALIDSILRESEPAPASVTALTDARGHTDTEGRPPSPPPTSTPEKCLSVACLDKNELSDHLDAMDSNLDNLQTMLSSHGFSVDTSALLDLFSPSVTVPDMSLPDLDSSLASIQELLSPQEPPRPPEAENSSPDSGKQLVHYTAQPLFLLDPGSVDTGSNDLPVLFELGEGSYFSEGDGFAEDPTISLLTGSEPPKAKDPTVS
# In short: as §1
# SPIC = target: T8, SPIC (Homo sapiens, UniProt Q8N5J4 1-248); settings: protein: recombinant; tags: N-terminal GST; dsDNA, one strand shown
# T8 sequence: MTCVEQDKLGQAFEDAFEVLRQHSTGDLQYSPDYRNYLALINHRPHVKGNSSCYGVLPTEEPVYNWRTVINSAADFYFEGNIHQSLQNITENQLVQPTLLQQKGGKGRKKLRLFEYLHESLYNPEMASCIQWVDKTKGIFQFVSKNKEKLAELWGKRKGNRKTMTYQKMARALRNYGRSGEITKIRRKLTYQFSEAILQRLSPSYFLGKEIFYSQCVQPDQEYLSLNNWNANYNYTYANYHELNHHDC
# In short: as §1
# ELF4 = ELF4 (Homo sapiens, UniProt Q99607 1-663); settings: protein: recombinant; tags: N-terminal GST; dsDNA, one strand shown
# Sequence of ELF4 (Q99607 whole entry): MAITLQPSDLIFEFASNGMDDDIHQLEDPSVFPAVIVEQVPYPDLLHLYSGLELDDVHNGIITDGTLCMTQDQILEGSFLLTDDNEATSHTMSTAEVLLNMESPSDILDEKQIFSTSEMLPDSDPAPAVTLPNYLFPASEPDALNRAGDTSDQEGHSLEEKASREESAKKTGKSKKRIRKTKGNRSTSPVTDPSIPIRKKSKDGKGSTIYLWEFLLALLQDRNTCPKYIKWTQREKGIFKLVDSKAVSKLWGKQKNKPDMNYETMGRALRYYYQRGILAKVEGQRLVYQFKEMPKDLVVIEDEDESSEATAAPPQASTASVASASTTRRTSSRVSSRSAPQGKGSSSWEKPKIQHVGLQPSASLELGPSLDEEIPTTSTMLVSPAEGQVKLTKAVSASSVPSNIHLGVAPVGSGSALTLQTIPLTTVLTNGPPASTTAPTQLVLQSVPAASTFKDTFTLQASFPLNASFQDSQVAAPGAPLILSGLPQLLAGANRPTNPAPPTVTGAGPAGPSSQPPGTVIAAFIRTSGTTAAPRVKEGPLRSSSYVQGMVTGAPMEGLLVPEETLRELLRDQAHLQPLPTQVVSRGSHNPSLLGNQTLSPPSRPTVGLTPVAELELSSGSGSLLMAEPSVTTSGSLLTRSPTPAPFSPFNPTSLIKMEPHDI
# In short: as §1
# ELK4 = target: T9, ELK4 (Homo sapiens, UniProt P28324-2 1-405); settings: protein: recombinant; tags: N-terminal GST; dsDNA, one strand shown
# T9 sequence: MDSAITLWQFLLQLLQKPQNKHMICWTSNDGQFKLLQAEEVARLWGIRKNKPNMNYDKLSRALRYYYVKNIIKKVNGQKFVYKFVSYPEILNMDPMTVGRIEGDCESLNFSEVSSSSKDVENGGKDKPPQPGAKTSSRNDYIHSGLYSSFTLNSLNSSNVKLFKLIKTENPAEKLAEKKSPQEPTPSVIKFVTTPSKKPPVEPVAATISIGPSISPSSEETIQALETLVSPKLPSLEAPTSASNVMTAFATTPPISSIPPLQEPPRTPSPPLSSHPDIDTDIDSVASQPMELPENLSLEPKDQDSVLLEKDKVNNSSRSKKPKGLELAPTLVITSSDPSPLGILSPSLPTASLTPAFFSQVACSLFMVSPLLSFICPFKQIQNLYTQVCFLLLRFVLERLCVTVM
# In short: as §1
# ETV2 = target: T10, ETV2 (Homo sapiens, UniProt O00321 1-342); settings: protein: recombinant; tags: N-terminal GST; dsDNA, one strand shown
# T10 sequence: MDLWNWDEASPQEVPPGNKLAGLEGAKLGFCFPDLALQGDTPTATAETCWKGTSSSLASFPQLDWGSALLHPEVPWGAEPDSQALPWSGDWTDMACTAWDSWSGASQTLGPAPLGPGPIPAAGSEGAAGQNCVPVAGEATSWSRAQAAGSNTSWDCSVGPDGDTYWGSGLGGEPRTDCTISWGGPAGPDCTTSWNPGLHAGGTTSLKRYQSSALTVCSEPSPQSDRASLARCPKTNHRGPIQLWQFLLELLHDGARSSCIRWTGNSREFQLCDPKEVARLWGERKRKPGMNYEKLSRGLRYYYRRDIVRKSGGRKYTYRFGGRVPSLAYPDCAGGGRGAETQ
# In short: as §1
# ELF3 = target: T11, ELF3 (Homo sapiens, UniProt P78545 1-371); settings: protein: recombinant; tags: N-terminal GST; dsDNA, one strand shown
# T11 sequence: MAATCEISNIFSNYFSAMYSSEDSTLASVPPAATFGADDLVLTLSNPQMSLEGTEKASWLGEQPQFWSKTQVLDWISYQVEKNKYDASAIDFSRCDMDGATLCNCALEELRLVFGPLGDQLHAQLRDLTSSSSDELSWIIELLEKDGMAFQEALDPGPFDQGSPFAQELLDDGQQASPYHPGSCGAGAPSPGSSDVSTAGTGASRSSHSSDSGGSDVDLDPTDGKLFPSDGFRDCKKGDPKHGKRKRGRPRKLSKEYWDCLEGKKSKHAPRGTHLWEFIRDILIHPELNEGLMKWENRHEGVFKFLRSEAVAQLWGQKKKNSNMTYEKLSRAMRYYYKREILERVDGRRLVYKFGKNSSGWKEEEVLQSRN
# In short: as §1
# CRX = CRX (Homo sapiens, UniProt O43186 1-299); settings: protein: recombinant; tags: N-terminal GST; dsDNA, one strand shown
# Sequence of CRX (O43186 whole entry): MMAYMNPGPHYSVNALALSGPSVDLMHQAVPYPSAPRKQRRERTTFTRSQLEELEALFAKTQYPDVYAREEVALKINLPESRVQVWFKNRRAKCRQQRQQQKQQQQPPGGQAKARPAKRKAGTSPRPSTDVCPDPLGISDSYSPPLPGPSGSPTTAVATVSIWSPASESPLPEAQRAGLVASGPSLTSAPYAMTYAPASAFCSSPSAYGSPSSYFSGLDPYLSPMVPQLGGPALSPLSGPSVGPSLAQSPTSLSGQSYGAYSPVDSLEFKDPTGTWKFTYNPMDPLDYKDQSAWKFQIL
# In short: as §1
# ETV1 = ETV1 (Homo sapiens, UniProt P50549 1-477); settings: protein: recombinant; tags: N-terminal GST; dsDNA, one strand shown
# Sequence of ETV1 (P50549 whole entry): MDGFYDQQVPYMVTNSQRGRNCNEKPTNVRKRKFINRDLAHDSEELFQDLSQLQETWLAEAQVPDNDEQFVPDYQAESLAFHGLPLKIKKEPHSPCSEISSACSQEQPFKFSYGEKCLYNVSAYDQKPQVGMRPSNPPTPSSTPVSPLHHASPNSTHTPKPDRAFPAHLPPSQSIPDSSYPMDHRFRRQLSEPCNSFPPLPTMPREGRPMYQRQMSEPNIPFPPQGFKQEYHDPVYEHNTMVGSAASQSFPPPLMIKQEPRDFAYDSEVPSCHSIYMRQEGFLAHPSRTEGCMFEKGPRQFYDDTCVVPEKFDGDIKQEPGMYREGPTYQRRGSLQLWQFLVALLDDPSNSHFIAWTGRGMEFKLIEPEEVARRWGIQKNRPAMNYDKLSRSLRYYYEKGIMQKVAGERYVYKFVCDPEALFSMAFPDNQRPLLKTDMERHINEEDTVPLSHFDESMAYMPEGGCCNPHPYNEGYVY
# In short: as §1
sequence,measurement,setting,value
CGCGCT,binding signal,FLI1,"1.25 fold enrichment (6-mer frequency, TF over GST control)"
same,binding signal,ELK1,"1.32 fold enrichment (6-mer frequency, TF over GST control)"
same,binding signal,GABPA,"1.13 fold enrichment (6-mer frequency, TF over GST control)"
same,binding signal,ERG,"1.13 fold enrichment (6-mer frequency, TF over GST control)"
same,binding signal,ELF1,"1.18 fold enrichment (6-mer frequency, TF over GST control)"
same,binding signal,EHF,"1.17 fold enrichment (6-mer frequency, TF over GST control)"
same,binding signal,SPI1,"1.1 fold enrichment (6-mer frequency, TF over GST control)"
same,binding signal,SPIB,"1.27 fold enrichment (6-mer frequency, TF over GST control)"
same,binding signal,ELK3,"1.21 fold enrichment (6-mer frequency, TF over GST control)"
same,binding signal,FEV,"1.11 fold enrichment (6-mer frequency, TF over GST control)"
same,binding signal,ETV5,"1.17 fold enrichment (6-mer frequency, TF over GST control)"
same,binding signal,HSF1,"1.11 fold enrichment (6-mer frequency, TF over GST control)"
same,binding signal,SPIC,"1.31 fold enrichment (6-mer frequency, TF over GST control)"
same,binding signal,ELF4,"1.2 fold enrichment (6-mer frequency, TF over GST control)"
same,binding signal,ELK4,"1.21 fold enrichment (6-mer frequency, TF over GST control)"
same,binding signal,ETV2,"1.11 fold enrichment (6-mer frequency, TF over GST control)"
same,binding signal,ELF3,"1.05 fold enrichment (6-mer frequency, TF over GST control)"
same,binding signal,CRX,"1.06 fold enrichment (6-mer frequency, TF over GST control)"
same,binding signal,ETV1,"1.15 fold enrichment (6-mer frequency, TF over GST control)"
